Experimental data reported in PubChem BioAssay (NCATS).
Unmarked numbers belong to inactive results. Inconclusive results are not listed. Calls of active or inactive are those of the source. Unless noted, calls come from the whole dose curve; as a rule, active = well fitted curve in either direction with a large enough effect (not every such curve was filed as active); inconclusive = small, poorly fitted or top-dose-only effect, or another doubt; inactive = flat fitted curve, though single readings scatter.

Experiments:
[1] = target: Lysosomal acid glucosylceramidase (Homo sapiens) (UniProt P04062); test: Glucocerebrosidase-p2 (AID 348; in the data active = potency below about 10 µM; note: potency is the fitted concentration of half-maximal effect); conditions: purified GBA, blue fluorogenic substrate, 40 min
Method in brief: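 Normal human glucocerebrosidase (0.2 nM) with blue fluorogenic substrate (80 uM final) in citrate/phosphate pH 5.9 with 10mM sodium taurocholate, 0.01% tween-20; 40 min RT, NaOH/glycine stop; fluorescence Ex 365/Em 440; AC50 from a titration from 0.6 nM upwards.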

[2] = AP1 Signaling Pathway (AID 357); conditions: ME-180 AP-1-bla reporter, EGF-induced, beta-lactamase ratio, 5 h; at 7.69 µM (top of the series) unless noted;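 note: ME-180 reporter cells stimulated with EGF at its EC50 level; % is set by controls: 0 for no effect and ±100 for the full control effect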
Method in brief: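 AP-1-bla ME-180 cells, Opti-MEM + 0.5% dialyzed FBS, plated overnight 37 °C. Cpd titration + EC50 EGF, 5 h 37 °C. CCF4 2.5 h RT; ex 405, em 460/530 ratio → %activity, AC50.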

[3] = target: Cytochrome P450 1A2 (Homo sapiens) (UniProt P05177); test: p450-cyp1a2 (AID 410; calls by dose curve; note: potency is the fitted concentration of half-maximal effect;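 for activity change, negative = inhibition: -100% = full effect of reference inhibitor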); conditions: recombinant CYP1A2, luciferin-ME demethylation, luminescence; series mostly up to 11.4 µM
Method in brief: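 20nM CYP1A2, 100uM Luciferin-ME (=Km), 100mM KPO4; cpd 10 min RT; +NADPH regen, 60 min RT; stop/detect 20 min; luminescence. Normalized to furafylline 57 uM = full inhibition.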

[4] = NFAT Signaling Pathway (AID 444); conditions: Jurkat NFAT-bla M1, carbachol, beta-lactamase ratio, 5 h; at 7.69 µM (top of the series) unless noted;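 note: carbachol stimulus at about its EC50 of 1 µM final; % is set by controls: 0 for no effect and ±100 for the full control effect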
Method in brief: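 Read-out: CCF4 FRET ratio (460 nm/530 nm) after 1 h RT dye loading, used for %activity and AC50 from titration series. Cells: Jurkat NFAT-β-lactamase/M1 line, treated with compound plus 1 uM carbachol for 5 h, 37 °C.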

[5] = Stat Signaling Pathway (AID 446); conditions: ME-180 (cervical carcinoma) SIE beta-lactamase reporter, IL-6 stimulated, 5 h; at 7.69 µM (top of the series) unless noted;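 note: ME-180 cervical cancer cells given 40 pM IL-6 alongside compound; SIE-controlled beta-lactamase reporter measured as 460/530 nm FRET emission ratio; % is set by controls: 0 for no effect and ±100 for the full control effect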
Method in brief: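 Emission at 460 and 530 nm (excitation 405 nm) reports SIE-controlled beta-lactamase in ME-180 cells. Cells received compound with 40 pM IL-6 for 5 hrs at 37 C; data scaled between 300 pM IL-6 and 125 nM JAK-inhibitor controls.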

[6] = target: Glucocorticoid receptor (Homo sapiens) (UniProt P04150); test: GR-GFP Redistribution (AID 450;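 active = compounds whose dose series gives a full or clear partial fitted curve of increased nuclear translocation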; note: potency is the fitted concentration of half-maximal effect); conditions: U2OS GR-GFP nuclear translocation, laser cytometry, 2 h
[7] = target: Glucocorticoid receptor (Homo sapiens) (UniProt P04150); test: GR-EFC Redistribution (AID 451; calls by dose curve; note: potency is the fitted concentration of half-maximal effect); conditions: CHO-K1 GR-EFC translocation, beta-gal luminescence, 2 h
Method in brief: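 Translocation of GR-ED fusion to nuclear EA restores b-gal, read by luminescence after 1 h room-temperature detection. Engineered CHO-K1 biosensor cells, 1,000/well, exposed 2 h at 37 C to titrations up to 46 uM final.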

[8] = target: Mitogen-activated protein kinase 10 (Mus musculus) (UniProt Q61831); test: JNK3 AlphaScreen Assay (AID 530); conditions: JNK3 lysate, c-Jun phosphorylation; series mostly up to 11.4 µM;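 note: kinase came from lysate of stimulated human HepG2 cells; signal reports phosphorylation of biotinylated GST-cJun 1-79 at Ser73 with 10 µM ATP; % is set by controls: 0 for no effect and ±100 for the full control effect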
Method in brief: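 Kinase buffer: 20 mM Tris-HCl pH 7.6, 10 mM MgCl2, 1 mM DTT, 0.1 mM Na3VO4, 0.01% Tween-20; ATP 10 uM. Substrate biotin-GST-cJun(1-79), enzyme from activated HepG2 lysates. Detection by Ser73 phospho-antibody AlphaScreen.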

[9] = target: 3',5'-cyclic-AMP phosphodiesterase 4B (Homo sapiens) (UniProt Q07343); test: qHTS Assay for Inhibitors of PDE-IV (AID 607; active = well fitted activation curve with a large enough effect in the main read-out, with a control signal flat, not every such curve was filed as active; note: % of control where 0% means no effect); conditions: HEK293 ACTOne CNG channel cells, membrane potential fluorescence; series mostly up to 22.9 µM
Method in brief: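 The readout is membrane depolarisation from a cAMP-sensing CNG channel, detected with a potential dye at ex 535/em 590. Cells were HEK293-derived (endogenous PDE-IV) at 1000 cells/well, titrated up to 22.9 uM final.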

Chain of Lysosomal acid glucosylceramidase (Homo sapiens) (P04062 whole entry, looked up): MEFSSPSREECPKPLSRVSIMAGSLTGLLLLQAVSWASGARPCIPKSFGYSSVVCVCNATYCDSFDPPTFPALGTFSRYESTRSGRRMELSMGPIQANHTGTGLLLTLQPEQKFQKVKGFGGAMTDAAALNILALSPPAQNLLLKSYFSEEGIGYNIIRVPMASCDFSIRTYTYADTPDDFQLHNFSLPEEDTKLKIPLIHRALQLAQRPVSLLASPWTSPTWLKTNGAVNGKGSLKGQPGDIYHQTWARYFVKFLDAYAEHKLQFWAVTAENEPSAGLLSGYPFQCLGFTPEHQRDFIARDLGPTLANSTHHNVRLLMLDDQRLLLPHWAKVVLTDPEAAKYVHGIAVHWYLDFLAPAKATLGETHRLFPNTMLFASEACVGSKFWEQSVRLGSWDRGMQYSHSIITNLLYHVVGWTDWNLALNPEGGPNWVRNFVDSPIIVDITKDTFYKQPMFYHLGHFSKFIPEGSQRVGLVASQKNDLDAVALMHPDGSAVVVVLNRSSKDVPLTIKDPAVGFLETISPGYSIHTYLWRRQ
Chain of 3',5'-cyclic-AMP phosphodiesterase 4B (Homo sapiens) (Q07343 whole entry, looked up): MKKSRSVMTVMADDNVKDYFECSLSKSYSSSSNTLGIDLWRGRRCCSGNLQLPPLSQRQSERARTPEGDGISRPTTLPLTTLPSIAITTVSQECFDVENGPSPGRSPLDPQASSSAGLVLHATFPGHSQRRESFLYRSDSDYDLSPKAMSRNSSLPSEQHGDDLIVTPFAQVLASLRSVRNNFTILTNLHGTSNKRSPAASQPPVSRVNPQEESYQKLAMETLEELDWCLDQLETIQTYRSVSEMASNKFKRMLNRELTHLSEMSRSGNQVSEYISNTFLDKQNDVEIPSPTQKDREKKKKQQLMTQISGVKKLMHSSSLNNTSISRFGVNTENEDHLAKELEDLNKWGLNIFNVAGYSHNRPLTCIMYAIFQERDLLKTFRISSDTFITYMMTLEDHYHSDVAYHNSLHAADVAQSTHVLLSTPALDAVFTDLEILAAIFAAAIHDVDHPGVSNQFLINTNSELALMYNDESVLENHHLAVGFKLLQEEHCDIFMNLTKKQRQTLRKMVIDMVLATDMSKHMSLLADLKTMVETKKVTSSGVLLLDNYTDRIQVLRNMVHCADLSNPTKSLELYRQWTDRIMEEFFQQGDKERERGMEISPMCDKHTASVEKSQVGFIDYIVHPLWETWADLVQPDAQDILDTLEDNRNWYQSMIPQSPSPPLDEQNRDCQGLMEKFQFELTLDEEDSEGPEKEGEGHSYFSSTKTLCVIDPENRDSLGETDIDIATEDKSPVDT
Chain of Glucocorticoid receptor (Homo sapiens) (P04150 whole entry, looked up, the tested form may be a part): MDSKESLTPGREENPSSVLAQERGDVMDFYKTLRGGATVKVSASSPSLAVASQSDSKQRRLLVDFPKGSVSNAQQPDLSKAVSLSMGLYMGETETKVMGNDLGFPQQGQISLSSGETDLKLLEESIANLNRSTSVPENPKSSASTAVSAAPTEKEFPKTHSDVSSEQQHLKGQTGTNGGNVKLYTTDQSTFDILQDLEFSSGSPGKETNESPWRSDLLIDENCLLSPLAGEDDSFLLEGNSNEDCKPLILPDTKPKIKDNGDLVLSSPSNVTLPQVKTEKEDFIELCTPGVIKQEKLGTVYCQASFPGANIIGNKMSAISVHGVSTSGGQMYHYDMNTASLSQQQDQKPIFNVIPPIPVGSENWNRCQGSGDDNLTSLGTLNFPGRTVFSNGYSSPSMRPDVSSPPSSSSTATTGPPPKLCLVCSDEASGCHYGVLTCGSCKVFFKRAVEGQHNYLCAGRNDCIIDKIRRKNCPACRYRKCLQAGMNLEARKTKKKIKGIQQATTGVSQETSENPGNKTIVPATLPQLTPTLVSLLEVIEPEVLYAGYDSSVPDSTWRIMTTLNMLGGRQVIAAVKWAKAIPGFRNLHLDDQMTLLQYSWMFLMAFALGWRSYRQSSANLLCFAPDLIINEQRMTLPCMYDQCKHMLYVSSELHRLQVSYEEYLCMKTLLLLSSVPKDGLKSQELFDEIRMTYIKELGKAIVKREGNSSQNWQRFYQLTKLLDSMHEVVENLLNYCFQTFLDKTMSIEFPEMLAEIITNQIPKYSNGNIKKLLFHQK
Chain of Cytochrome P450 1A2 (Homo sapiens) (P05177 whole entry, looked up): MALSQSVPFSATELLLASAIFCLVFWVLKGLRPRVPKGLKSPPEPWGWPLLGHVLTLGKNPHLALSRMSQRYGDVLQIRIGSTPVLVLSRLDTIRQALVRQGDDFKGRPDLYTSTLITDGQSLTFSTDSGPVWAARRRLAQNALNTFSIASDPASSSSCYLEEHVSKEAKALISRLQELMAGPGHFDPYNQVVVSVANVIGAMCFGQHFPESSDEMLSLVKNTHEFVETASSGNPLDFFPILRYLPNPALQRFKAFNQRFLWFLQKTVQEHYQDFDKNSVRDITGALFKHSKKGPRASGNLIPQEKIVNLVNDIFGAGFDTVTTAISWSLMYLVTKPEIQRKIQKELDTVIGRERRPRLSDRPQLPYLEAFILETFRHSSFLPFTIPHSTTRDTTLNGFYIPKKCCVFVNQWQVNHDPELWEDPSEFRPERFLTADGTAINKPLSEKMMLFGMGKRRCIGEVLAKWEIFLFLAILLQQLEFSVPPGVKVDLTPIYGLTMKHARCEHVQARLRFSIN

Row | SMILES | Potency [1] | activity change, negative = inhibition [2] | Potency [3] | activity change, negative = inhibition [4] | activity, negative = inhibition [5] | Potency [6] | Potency [7] | Potency [8] | Potency [9] | activity change, negative = inhibition [3]
1 | O=S1(=O)N[C@H]2CC[C@@H]3NS(=O)(=O)N[C@H]4CC[C@H](N1)N4S(=O)(=O)N23 | > 11.4 µM | -14.2% | inactive | 23.9% | -2.8% | > 46 µM | > 9.22 µM | inactive | inactive | –
2 | CCN(CC(=O)O)CC(=O)O | > 11.4 µM | -0.0102% | inactive | 0.338% | 13.7% | > 46 µM | > 9.22 µM | inactive | inactive | –
3 | CC(=O)Nc1ccc(S(=O)(=O)N=S(C)C)cc1 | > 11.4 µM | 4.76% | – | 3.98% | -3.32% | > 46 µM | > 9.22 µM | inactive | inactive | -15.9% [at 2.29 µM]
4 | O=C(O)[C@H]1[C@H](C(=O)O)[C@H](C(=O)O)C[C@@H]1C(=O)O | > 11.4 µM | -1.4% | inactive | 2.63% | 4.24% | > 46 µM | > 9.22 µM | inactive | inactive | –
5 | CC(C)=NNc1ncnc2nc[nH]c12 | > 11.4 µM | -3.94% | 794 nM (active) | 3.34% | 8.2% | > 46 µM | > 9.22 µM | inactive | inactive | –
6 | Cn1c(=O)c2[nH]c([C@@H]3CC(=O)C[C@H](c4nc5c([nH]4)c(=O)n(C)c(=O)n5C)N3)nc2n(C)c1=O | > 11.4 µM | 3.07% | – | 19% | 6.09% | > 46 µM | > 9.22 µM | inactive | inactive | -18.2% [at 2.29 µM]
7 | N[C@@H]1[C@@H]2[C@@H]3C[C@H]4N(CC[C@@]14C(=O)C(=O)O)CC3=CCO[C@@H]2CC(=O)O | > 11.4 µM | -3.74% | inactive | 4.96% | 6.97% | > 46 µM | > 9.22 µM | inactive | inactive | –
8 | CCc1c(O)c2c(c(O)c1C(C)=O)C(=O)c1c(cc(O)c(C(=O)O)c1C(=O)O)C2=O | > 11.4 µM | -2.41% | inactive | 15.1% | 5.45% | > 46 µM | > 9.22 µM | inactive | inactive | –
9 | O=C(O)C[C@H](Cc1ccc2c(c1)OCO2)C(=O)O | > 11.4 µM | 2.2% | inactive | -29.5% | -2.05% | > 46 µM | > 9.22 µM | inactive | inactive | –
10 | Cn1c(=O)c2[nH]c(COCc3nc4c([nH]3)c(=O)n(C)c(=O)n4C)nc2n(C)c1=O | > 11.4 µM | 6.66% | – | 5.77% | -2.27% | > 46 µM | > 9.22 µM | inactive | inactive | 4.5% [at 2.29 µM]
11 | NCCCc1ccc2oc3ccccc3c2c1 | > 11.4 µM | 19.9% | 31.6 nM (active) | 14.4% | 0.365% | > 46 µM | > 9.22 µM | inactive | inactive | –
12 | NC(N)=N/N=C\c1ccc(C2CCNCC2)cc1 | > 11.4 µM | 7.39% | – | -11.8% | 0.317% | > 46 µM | > 9.22 µM | inactive | inactive | -12% [at 2.29 µM]
13 | O=c1cc(CF)[nH]c(=S)[nH]1 | > 11.4 µM | 6.77% | inactive | 5.97% | 13.4% | > 46 µM | > 9.22 µM | inactive | inactive | –
14 | NCC(=O)Nc1ccccc1 | > 11.4 µM | 4.23% | 2510 nM (active) | 1.46% | 4.18% | > 46 µM | > 9.22 µM | inactive | inactive | –
15 | O=C(O)CCSc1ncnc2nc[nH]c12 | > 11.4 µM | 15.6% | inactive | 1.77% | 0.335% | > 46 µM | > 9.22 µM | inactive | inactive | –
16 | [Cu].[O-]/N=C1/C(=[OH+])Nc2ccccc21.[O-]Nc1c(O)[nH]c2ccccc12 | > 11.4 µM | 3.32% | – | 13.2% | 5.41% | > 46 µM | > 9.22 µM | inactive | inactive | -20.1% [at 2.29 µM]
